Laboratory results as given in PubChem BioAssay.
The source made the active and inactive calls.

Columns and labels:
[1] = system: Plasmodium falciparum Sir2 (PF13_0152, Sir2A); assay: Plasmodium falciparum Sir2A binding compounds – biochemical, small-molecule microarray, 635 nm fluorescence, primary screen (AID 1098); settings: fluorescence 635 nm, higher = more signal;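 further: score merges spot fluorescence intensity with its signal-to-noise ratio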
[2] = probe aDKK1 binding to arrayed compounds – biochemical, biotinylated probe, 635/667 nm fluorescence, primary screen (AID 1099); settings: small-molecule microarray, higher = more signal;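 further: score merges 667nm spot fluorescence with signal to noise across triplicate slides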
[3] = probe aCHRDL2 binding to arrayed compounds – biochemical, biotinylated probe, 635/667 nm fluorescence, primary screen (AID 1100); settings: small-molecule microarray, higher = more signal
[4] = change in splice reporter luminescence, either direction, cell-based, HEK293, spliceosome inhibition project, primary screen (AID 1101); settings: HEK293 splicing luciferase reporter, 24 h, higher = more signal, called active from +8 up or from −8 down;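 further: HEK293 cells carrying a splicing-competent luciferase reporter gene; test concentration not given here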
[5] = target: Fibroblast growth factor 10 (Homo sapiens) (UniProt O15520); assay: compounds binding fibroblast growth factor 10 – biochemical, small-molecule microarray, 635 nm fluorescence, primary screen (AID 1102); settings: FGF10 binding, fluorescence 635 nm, higher = more signal
[6] = system: glycogen synthase kinase-3 (GSK3A per assay name; protocol says GSK3B); assay: compounds binding glycogen synthase kinase-3 – biochemical, small-molecule microarray, 635 nm fluorescence, GSK3A, primary screen (AID 1103); settings: fluorescence 635 nm, higher = more signal; further: the record names both GSK3A and GSK3B
[7] = target: Epidermal growth factor receptor (Homo sapiens) (UniProt P00533); assay: compounds binding epidermal growth factor receptor – biochemical, small-molecule microarray, 635 nm fluorescence, primary screen (AID 1104); settings: EGFR binding, higher = more signal;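 further: score merges 667 nm emission intensity with spot signal to noise over triplicate slides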
[8] = target: Follistatin-related protein 3 (Homo sapiens) (UniProt O95633); assay: compounds binding follistatin-related protein 3 – biochemical, small-molecule microarray, 635 nm fluorescence, primary screen (AID 1105); settings: FSTL3 binding, higher = more signal;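 further: score merges emission near 667 nm and signal to noise per printed spot across three slides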
[9] = target: Dickkopf-related protein 1 (Homo sapiens) (UniProt O94907); assay: small molecules binding DKK1 protein – biochemical, small-molecule microarray, 635 nm fluorescence scan, primary screen (AID 1106); settings: higher = more signal;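 further: score merges emission near 667 nm with signal to noise over three replicate slides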
[10] = system: Inhibin beta A chain (activin A); assay: small molecules binding activin A – biochemical, small-molecule microarray, 635 nm fluorescence scan, primary screen (AID 1107); settings: INHBA, higher = more signal;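 further: mouse activin A protein probed at 4.33 µg/mL on printed slides; score merges bound-protein fluorescence near 667 nm with spot signal-to-noise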
[11] = system: Human papillomavirus type 1a protein E7 (residues 44-93); assay: small molecules binding HPV E7 44-93 – biochemical, small-molecule microarray, residues 44-93, 635 nm fluorescence, primary screen (AID 1108); settings: fluorescence 635 nm, higher = more signal;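 further: E7 fragment applied at 1 µg/mL in TBST for 1 h at 4 C; score combines spot fluorescence with its signal to noise ratio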
[12] = hepatitis C replication reporter changes, two-sided – Huh7 cells, luciferase reporter, HCV replication inhibitor project, primary screen (AID 1109); settings: Huh7 HCV replicon luciferase reporter, 48 h; higher = more signal;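 further: huh7 hepatoma cells harbouring a luciferase neomycin HCV replicon reporter; luciferase luminescence as measure of HCV replicon replication; test concentration not given here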
[13] = target: Left-right determination factor 2 (Homo sapiens) (UniProt O00292); assay: small molecules binding LEFTY2 protein – biochemical, small-molecule microarray, 635 nm fluorescence scan, primary screen (AID 1110); settings: higher = more signal
[14] = target: Calmodulin-1 (Homo sapiens) (UniProt P0DP23); assay: small molecules binding calmodulin-1 with EGTA – biochemical, small-molecule microarray, Cy5-labelled CALM1, profiling panel (AID 1111); settings: Cy5-CALM1 binding fluorescence, higher = more signal;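 further: labelled calmodulin applied in Tris saline Tween buffer holding calcium plus EGTA and DTT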
[15] = target: Calmodulin-1 (Homo sapiens) (UniProt P0DP23); assay: small molecules binding Ca-loaded calmodulin-1 – biochemical, small-molecule microarray, Cy5-labelled CALM1, plus calcium, artefact control for SMM control-protein annotation, profiling panel (AID 1112); settings: Cy5-CALM1 binding fluorescence, higher = more signal;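 further: score merges spot fluorescence with signal to noise from triplicate slides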
[16] = probe aWnt5a binding to arrayed compounds – biochemical, biotinylated probe, 635/667 nm fluorescence, primary screen (AID 1113); settings: small-molecule microarray, higher = more signal;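 further: score merges 667 nm fluorescence intensity with signal-to-noise per printed feature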
[17] = probe aShh binding to arrayed compounds – biochemical, biotinylated probe, 635/667 nm fluorescence, primary screen (AID 1114); settings: small-molecule microarray, higher = more signal;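 further: probe is biotin-labelled aShh protein from a stem cell growth factor screen; measures binding of labelled protein to compounds printed on the slide; score merges feature fluorescence at 667 nm with signal-to-noise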
[18] = probe aNog binding to arrayed compounds – biochemical, biotinylated probe, 635/667 nm fluorescence, primary screen (AID 1115); settings: small-molecule microarray, higher = more signal;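 further: probe is biotinylated aNog protein used at 0.15 µg/mL for 1 h at 4 C; z-score combines 667 nm fluorescence of each spot with its signal to noise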
[19] = target: Torsin-1A-interacting protein 1 (Homo sapiens) (UniProt Q5JTV8); assay: compound microarray binding of lysate hLAP1 – cell lysate, small-molecule microarray, COS7 lysate, 635/667 nm fluorescence, primary screen (AID 1116); settings: 635 nm fluorescence, higher = more signal
[20] = target: Alpha-bungarotoxin (Bungarus multicinctus) (UniProt P60615); assay: compounds binding labelled alpha-BTX control protein – biochemical, small-molecule microarray, Alexa647 label, 635/667 nm fluorescence, artefact control for SMM control protein annotation, profiling panel (AID 1117); settings: alpha-BTX-A647 binding fluorescence, higher = more signal
Sequence of Alpha-bungarotoxin (Bungarus multicinctus) (P60615 whole entry, looked up): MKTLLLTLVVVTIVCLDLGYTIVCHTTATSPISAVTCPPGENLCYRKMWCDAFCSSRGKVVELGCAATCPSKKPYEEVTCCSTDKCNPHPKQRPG

Sequence of Torsin-1A-interacting protein 1 (Homo sapiens) (Q5JTV8 whole entry, looked up): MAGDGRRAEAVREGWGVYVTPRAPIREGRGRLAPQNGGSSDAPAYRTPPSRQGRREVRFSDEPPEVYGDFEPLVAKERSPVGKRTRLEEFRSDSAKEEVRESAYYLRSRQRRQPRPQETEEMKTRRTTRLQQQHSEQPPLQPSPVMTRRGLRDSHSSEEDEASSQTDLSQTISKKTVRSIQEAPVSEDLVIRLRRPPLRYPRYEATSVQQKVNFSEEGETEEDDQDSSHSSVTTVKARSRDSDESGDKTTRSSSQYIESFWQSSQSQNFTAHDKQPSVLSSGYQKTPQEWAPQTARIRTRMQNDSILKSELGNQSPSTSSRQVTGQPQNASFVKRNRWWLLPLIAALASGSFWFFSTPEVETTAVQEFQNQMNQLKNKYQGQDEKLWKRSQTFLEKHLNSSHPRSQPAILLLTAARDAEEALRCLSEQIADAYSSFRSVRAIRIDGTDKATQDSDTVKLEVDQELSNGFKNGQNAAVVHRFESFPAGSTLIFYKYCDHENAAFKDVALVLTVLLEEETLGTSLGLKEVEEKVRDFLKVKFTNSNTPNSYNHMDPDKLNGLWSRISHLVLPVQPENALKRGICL
Sequence of Epidermal growth factor receptor (Homo sapiens) (P00533 whole entry, looked up): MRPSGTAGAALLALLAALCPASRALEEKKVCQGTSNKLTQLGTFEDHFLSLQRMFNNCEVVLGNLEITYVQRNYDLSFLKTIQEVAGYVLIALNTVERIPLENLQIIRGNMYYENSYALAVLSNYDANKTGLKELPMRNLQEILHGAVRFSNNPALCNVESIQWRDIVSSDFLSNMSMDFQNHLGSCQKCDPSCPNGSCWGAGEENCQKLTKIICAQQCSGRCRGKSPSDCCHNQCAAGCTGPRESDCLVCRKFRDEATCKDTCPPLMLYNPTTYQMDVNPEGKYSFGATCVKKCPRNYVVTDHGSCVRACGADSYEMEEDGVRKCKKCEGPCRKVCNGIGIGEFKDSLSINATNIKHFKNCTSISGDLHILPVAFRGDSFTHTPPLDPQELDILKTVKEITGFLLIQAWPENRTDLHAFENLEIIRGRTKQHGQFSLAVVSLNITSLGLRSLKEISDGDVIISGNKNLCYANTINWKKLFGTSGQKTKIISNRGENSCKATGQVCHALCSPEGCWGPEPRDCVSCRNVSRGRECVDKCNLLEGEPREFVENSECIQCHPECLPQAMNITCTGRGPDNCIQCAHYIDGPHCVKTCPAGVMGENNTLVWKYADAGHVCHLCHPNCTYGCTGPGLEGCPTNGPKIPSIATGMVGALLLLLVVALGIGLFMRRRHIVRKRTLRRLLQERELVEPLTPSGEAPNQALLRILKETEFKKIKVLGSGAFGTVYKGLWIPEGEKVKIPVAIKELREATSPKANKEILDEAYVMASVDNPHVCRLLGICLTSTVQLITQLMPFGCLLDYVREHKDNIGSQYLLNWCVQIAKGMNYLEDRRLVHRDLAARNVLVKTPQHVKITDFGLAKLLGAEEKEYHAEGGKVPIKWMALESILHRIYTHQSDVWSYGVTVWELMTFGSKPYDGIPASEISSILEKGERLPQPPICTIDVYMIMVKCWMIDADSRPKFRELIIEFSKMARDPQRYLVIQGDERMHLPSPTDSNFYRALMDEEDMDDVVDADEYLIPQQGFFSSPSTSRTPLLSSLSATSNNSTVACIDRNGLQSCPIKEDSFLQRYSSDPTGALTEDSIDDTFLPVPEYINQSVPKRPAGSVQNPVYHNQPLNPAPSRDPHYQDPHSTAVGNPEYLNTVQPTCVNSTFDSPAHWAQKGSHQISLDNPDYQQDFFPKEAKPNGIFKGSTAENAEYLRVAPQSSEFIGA
Sequence of Left-right determination factor 2 (Homo sapiens) (O00292 whole entry, looked up): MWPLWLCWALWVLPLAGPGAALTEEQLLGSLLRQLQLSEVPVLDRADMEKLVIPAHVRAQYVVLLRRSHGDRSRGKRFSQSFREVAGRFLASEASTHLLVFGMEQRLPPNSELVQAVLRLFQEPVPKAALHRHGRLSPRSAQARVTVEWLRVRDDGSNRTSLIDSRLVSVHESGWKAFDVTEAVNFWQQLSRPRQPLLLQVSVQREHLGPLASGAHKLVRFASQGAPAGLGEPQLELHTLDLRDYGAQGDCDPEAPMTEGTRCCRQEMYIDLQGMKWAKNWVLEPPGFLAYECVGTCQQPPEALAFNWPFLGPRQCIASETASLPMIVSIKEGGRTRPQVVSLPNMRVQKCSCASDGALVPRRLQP
Sequence of Follistatin-related protein 3 (Homo sapiens) (O95633 whole entry, looked up): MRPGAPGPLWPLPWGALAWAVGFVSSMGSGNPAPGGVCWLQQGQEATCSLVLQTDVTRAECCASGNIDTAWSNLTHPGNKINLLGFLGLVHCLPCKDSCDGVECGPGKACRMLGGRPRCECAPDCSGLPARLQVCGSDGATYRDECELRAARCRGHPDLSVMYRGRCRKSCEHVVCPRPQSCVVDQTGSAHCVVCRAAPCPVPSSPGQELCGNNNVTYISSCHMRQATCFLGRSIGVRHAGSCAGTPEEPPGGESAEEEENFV
Sequence of Fibroblast growth factor 10 (Homo sapiens) (O15520 whole entry, looked up): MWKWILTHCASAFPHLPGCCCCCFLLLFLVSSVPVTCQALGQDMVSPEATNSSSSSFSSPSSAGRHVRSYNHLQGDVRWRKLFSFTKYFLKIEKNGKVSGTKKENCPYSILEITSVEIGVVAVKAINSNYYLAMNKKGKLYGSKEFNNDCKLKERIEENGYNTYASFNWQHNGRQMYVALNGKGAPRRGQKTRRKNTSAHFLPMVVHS
Sequence of Dickkopf-related protein 1 (Homo sapiens) (O94907 whole entry, looked up): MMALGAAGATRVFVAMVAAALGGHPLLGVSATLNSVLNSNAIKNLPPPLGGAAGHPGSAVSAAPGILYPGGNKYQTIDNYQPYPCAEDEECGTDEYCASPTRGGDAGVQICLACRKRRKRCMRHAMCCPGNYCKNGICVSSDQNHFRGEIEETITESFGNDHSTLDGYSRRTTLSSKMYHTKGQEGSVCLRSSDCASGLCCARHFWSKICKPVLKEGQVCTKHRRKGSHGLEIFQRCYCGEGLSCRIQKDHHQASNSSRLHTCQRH

| SMILES | composite z-score [1] | composite z-score [2] | composite z-score [3] | z-score [4] | composite z-score [5] | composite z-score [6] | composite z-score [7] | composite z-score [8] | composite z-score [9] | composite z-score [10] | composite z-score [11] | z-score [12] | composite z-score [13] | composite z-score [14] | composite z-score [15] | composite z-score [16] | composite z-score [17] | composite z-score [18] | composite z-score [19] | composite z-score [20] |
| --- | --- | --- | --- | --- | --- | --- | --- | --- | --- | --- | --- | --- | --- | --- | --- | --- | --- | --- | --- | --- |
| O=C(N1CCCCC1)[C@@]1(Cc2ccccc2)COC(c2ccc(OCCCO)cc2)=N1 | 1.48 | 1.11 | 1.25 | 0.419 (inactive) | 1.44 | 0.705 | -0.153 | 0.12 | -0.275 | 0.691 | 0.242 | -1.98 | -0.462 | 2.02 | 1.23 | 0.113 | 0.253 | 0.293 | 0.996 | 1.83 |
| CC(C)C(O)C1C=CC2C(=O)N(C)C(=O)C2N1N(c1ccccc1)c1ccccc1 (stereo not given) | 1.09 | 0.185 | 0.972 | 1.06 (inactive) | -0.879 | -1.5 | -0.381 | -0.49 | -1.07 | 1.7 | -0.192 | 0.865 | 0.0172 | 0.107 | 0.368 | -0.0165 | 0.14 | 0.603 | 0.251 | 0.218 |
| COc1cc2c(cc1OC)CN(C(=O)[C@H]1[C@@H]3C(=O)O[C@@H](c4ccccc4)[C@@H](c4ccccc4)N3[C@@H](c3ccc(OCCO)cc3)[C@]13C(=O)Nc1ccc(C#CCCO)cc13)CC2 | 0.903 | -0.269 | 0.33 | -0.296 (inactive) | 1.4 | 1.29 | 0.292 | 1.37 | 0.167 | 0.813 | 1.43 | -0.563 | 0.509 | 1.23 | 0.642 | 0.0668 | -0.0146 | 0.033 | 1.02 | 1.72 |
| O=C1C[C@]2(c3ccc([N+](=O)[O-])cc3)C(=O)N(Cc3ccccc3)c3cc(CO)ccc3[C@H]2N1CC12CC3CC(CC(C3)C1)C2 | -1.44 | 1.03 | 0.259 | 1.39 (inactive) | -0.36 | -0.855 | -0.478 | -0.791 | -0.852 | -0.544 | -0.864 | -0.411 | -1.11 | -0.393 | -0.11 | -0.281 | -0.408 | -0.103 | -0.0647 | -0.814 |
| CO[C@H]1O[C@H](CO)[C@@H](OC(=O)c2ccc(Br)cc2)[C@@H]2OC(=O)[C@@H](Cc3ccc4ccccc4c3)C/C=C/C[C@H](Cc3ccc4ccccc4c3)C(=O)O[C@@H]12 | 0.995 | 0.463 | 0.769 | -0.83 (inactive) | 0.429 | 0.548 | -0.567 | 0.323 | -0.54 | 0.588 | 0.872 | -1.13 | -0.255 | 1.29 | -0.145 | -0.0894 | -0.16 | -0.241 | 1.22 | 0.528 |
| COc1ccc([Si](C)(C)[C@H]2[C@H](CCn3cc(CCO)nn3)O[C@@]3(C(=O)N(Cc4ccc(N5C(=O)c6cccc7cccc5c67)cc4)c4ccccc43)[C@@H]2C)cc1 | 0.96 | -0.145 | -0.564 | -2.8 (inactive) | 0.916 | 0.682 | 0.567 | 1.3 | 0.652 | 0.281 | 1.4 | -5.13 | 0.691 | 0.778 | 0.487 | -0.117 | 0.0121 | 0.298 | 0.537 | 1.08 |
| C=C[C@H](COC(C)=O)NS(=O)(=O)c1ccc(Br)cc1 | 0.786 | -0.247 | -0.272 | 0.485 (inactive) | -0.28 | -0.384 | 0.141 | 0.128 | 0.516 | 0.294 | -0.292 | 0.55 | 0.0605 | -0.173 | -0.766 | -0.0721 | 0.0121 | -0.219 | 0.168 | 0.0669 |
| CN1C(=O)C2C=CC(C(O)Cc3ccccc3)N(N(c3ccccc3)c3ccccc3)C2C1=O (stereo not given) | 0.86 | 0.46 | 0.733 | 0.653 (inactive) | 0.812 | -0.227 | -0.567 | -0.068 | -0.303 | 0.864 | 0.501 | -0.251 | -0.268 | -0.0282 | 0.372 | 0.0438 | 0.0469 | 1.14 | 0.368 | 0.678 |
| COc1ccc(C(O)C2C=CC3C(=O)N(C)C(=O)C3N2N2CCCCC2)cc1 (stereo not given) | 1.23 | 0.297 | 0.378 | 1.33 (inactive) | 0.632 | 1.09 | 0.579 | 0.306 | 0.224 | 1.31 | 0.069 | 0.633 | 0.108 | 0.204 | 0.3 | 0.1 | 0.457 | 1.07 | 2.36 | 0.55 |
| C=C[C@@H](C)[C@H](OC(=O)Nc1ccc(SC)cc1)c1ccc(OCCO)cc1 | -0.435 | -0.0748 | 0.626 | -1.91 (inactive) | -0.553 | -1.14 | -0.541 | -0.138 | -0.773 | -0.0131 | -0.868 | 2.09 | -1.03 | -0.163 | 0.649 | 0.0423 | -0.206 | 1.41 | -0.111 | 0.0265 |
| CO[C@H]1O[C@H](CO)[C@@H](OC(=O)Nc2ccc(Oc3ccccc3)cc2)[C@H](OC(=O)Nc2ccccc2-c2ccccc2)[C@@H]1OC(=O)Nc1ccccc1-c1ccccc1 | 1.31 | 0.686 | 0.609 | -1.52 (inactive) | 0.959 | 1.15 | 0.223 | 0.787 | 0.338 | 0.586 | 1.02 | -3.19 | 0.242 | 2.17 | 0.409 | -0.0667 | 0.256 | 1.74 | 1.27 | 1.52 |
